Bioassay records as filed in PubChem.
COUP-TFII inh: NR2F2 transcriptional activity inhibitors, primary screen, cell-based, luciferase reporter, HEK293T, luminescence; COUP transcription factor 2 (Homo sapiens), P24468; HEK293T NGFI-A luciferase reporter; inhibition, % at 8.6 µM; hit rate 0.7% among 370,000; AID 686940, 2013;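 active = inhibition above a per-plate cutoff, mean inhibition of test wells between control levels plus 3 SD, cut at about 38% in these data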;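 also: cells cotransfected with COUP-TFII expression vector driving the NGFI-A reporter; 0% = median of COUP-TF2 test wells and 100% = reporter-only cells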
NCOA3 inh: SRC3 coactivator transcriptional activity inhibitors, primary screen, cell-based, luminescence; HEK293 GAL4-SRC3 luciferase reporter; inhibition, % at 3.6 µM; hit rate 0.17% among 360,000; AID 588352, 2011;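 active = inhibition above a per-campaign cutoff, the mean of all compounds plus 3 SD, cut at about 60% in these data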;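 also: 0% = DMSO-treated cells and 100% = gossypol-treated cells at 36 µM; higher means less SRC3-driven luciferase light from the GAL4 reporter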
NR5A2 inv ag: LRH-1 (NR5A2) inverse agonists, primary screen, cell-based, luminescence, HEK293T, StAR-luciferase reporter; inhibition, % at 3.6 µM; hit rate 0.13% among 360,000; AID 602396, 2012; LRH-1 transfected, 24 h;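 active = inhibition above the mean inhibition of all tested compounds plus 3 SD, cut at about 73% in these data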;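 also: 0% = DMSO wells and 100% = reporter-only cells lacking LRH-1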
Gli-Sufu antag: Gli-Sufu pathway antagonists, primary screen, luciferase luminescence, Sufu-KO-LIGHT cells, uHTS | Sufu-KO-LIGHT fibroblasts, Gli luciferase reporter luminescence | inhibition, % at 5 µM | hit rate 0.74% among 340,000;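 active = inhibition above about 55%, limit read from the data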;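 also: 0% = DMSO-treated cells and 100% = wells with medium but no cells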
NCOA1 inh: SRC1 coactivator transcriptional activity inhibitors, primary screen, cell-based, luminescence; Nuclear receptor coactivator 1 (Homo sapiens), Q15788; HEK293 GAL4-SRC1 luciferase reporter; inhibition, % at 3.6 µM; hit rate 0.12% among 360,000; AID 588354, 2011;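 active = inhibition above the campaign mean plus 3 SD, with each screening campaign given its own cutoff, cut at about 60% in these data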;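 also: 0% = DMSO treated cells and 100% = gossypol at 36 µM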
NCOA2 inhibitor: inhibition of GAL4-SRC2 driven luciferase reporter, primary screen, SRC2 inhibitor project, cell-based, luminescence; Nuclear receptor coactivator 2 (Homo sapiens), Q15596; HEK293 GAL4-SRC2 luciferase reporter; inhibition, % at 9 µM; hit rate 0.17% among 370,000;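 active = inhibition above the mean inhibition of all tested compounds plus 3 SD, set per campaign, cut at about 52% in these data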;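 also: 0% = DMSO treated cells and 100% = cells given Gossypol at 36 µM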
Gli-Sufu confirm: Gli-SUFU pathway antagonists, confirmation, single concentration, luciferase luminescence, Sufu-KO-LIGHT cells | hit rate 40% among 2,500 | Gli luciferase reporter | shares compounds with Gli-Sufu antag | inhibition, % at 5 µM;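 active = mean inhibition at 5 µM reaching about 45%, limit read from the data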;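 also: plate controls were DMSO-treated cells for no effect and wells lacking cells for full effect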
SufuKO cytotox: cytotoxicity in Sufu-KO-LIGHT cells, confirmation, cytotoxicity control for Gli-SUFU antagonist project, cell-based, ATP luminescence, single concentration | shares compounds with Gli-Sufu antag | cytotoxicity, % at 5 µM | hit rate 32% among 2,500;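 active = mean cytotoxicity at 5 µM above about 25%, limit read from the data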;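 also: cells exposed to compound overnight for roughly 16 to 18 hours; plate controls were DMSO wells with cells for no effect and medium without cells for full effect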
Wnt3a cs: Wnt3a reporter signal inhibition, confirmation, counter-screen for Gli-SUFU antagonist project, Wnt-LIGHT cells, luminescence, single concentration; shares compounds with Gli-Sufu antag; inhibition, % at 6.25 µM; Wnt3a-driven luciferase reporter; hit rate 20% among 2,500;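 active = mean inhibition above about 25%, limit read from the data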
Numbers without * were called inactive; / = no result given. A selection: hits, their analogues and other compounds. The true share with any hit is near 1.3%.

SMILES	COUP-TFII inh	NCOA3 inh	NR5A2 inv ag	Gli-Sufu antag	NCOA1 inh	NCOA2 inhibitor	Gli-Sufu confirm	SufuKO cytotox	Wnt3a cs
COC(=O)C[C@H]1CC[C@H]2[C@H](COc3ccc(NC(=O)Cc4cccs4)cc3C(=O)N2C)O1	-8	/	/	/	/	8	/	/	/
COc1ccc(/C=N/NC(=O)c2nc(-c3ccccc3)cc(-c3ccccc3)n2)cc1O	-23	10	-15	55*	6	-37	1	7	-73
CCC(C)[C@H]1CN=C(N)N1CC1CCCCC1 (stereo partly specified)	/	/	/	65*	/	/	68*	26*	29*
N#Cc1ccc(-c2cn(-c3ccccc3)c3[n+]2CCCS3)cc1	1	6	-7	10	-4	1	/	/	/
COCCNC(=S)NCc1ccc2[nH]c3c(c2c1)CCCC3	-28	-101	-11	92*	-63	-11	12	26*	-8
CO[C@H]([C@H](C)/C=C/N(C)C=O)[C@@H](C)C(=O)CC[C@H](C)[C@H](O)[C@H](C)[C@H]1OC(=O)/C=C/C(C)=C/C[C@H](O)C[C@@H]2C=CC[C@@H](C[C@H](OC)C(C)(O)[C@@H](OC)C[C@@H](OC)[C@@H]1C)O2 (stereo partly specified)	-26	/	/	/	/	/	/	/	/
OC[C@H]1CC[C@@H]2O[C@H](CCc3ccc(-c4ccc(F)cc4)cc3)[C@H](n3cc(C4CC4)nn3)C[C@@H]2O1	11	/	/	/	/	-3	/	/	/
COc1ccc(NS(=O)(=O)c2cccc(C(=O)N/N=C/c3cccs3)c2)cc1	5	2	11	-15	-24	-16	/	/	/
COc1ccc(-c2cn(-c3ccc(SC(F)F)cc3)c3[n+]2CCC3)cc1OC	-5	1	18	2	5	-3	/	/	/
COc1ccc(Oc2c(Cl)cnn(-c3cc(C)cc(C)c3)c2=O)cc1	-8	/	/	/	/	/	/	/	/
COc1ccc2c(c1)Sc1ccc(Cl)cc1N2	-14	/	/	/	/	/	/	/	/
Cc1nc2ccccc2c2oc(C(=O)N3CCC(N4CCCCC4)CC3)cc12	/	6	-79	20	9	/	/	/	/
COc1ccccc1N(C)S(=O)(=O)c1ccc(C(=O)Nc2ccc(N3CCOCC3)cc2)cc1	13	10	-5	14	4	7	/	/	/
CC(C)N1CCC(N2CCN(CCCc3ccccc3)CC2CCO)CC1 (stereo unspecified)	-2	11	4	60*	-20	1	13	27*	-6
CC1(C)N=C(N)N=C(N)N1c1cc(Cl)ccc1Cl	-6	-4	13	/	-5	-1	/	/	/
Cc1cc(NC(=O)CSc2nc(Cc3ccc(O)cc3)c(C)[nH]2)no1	-13	19	11	53	3	-1	15	6	-18
O=C(CCn1nnc(-c2cccs2)n1)N1CCCC1	-11	/	/	/	/	1	/	/	/
C=CCn1c(C)cc(C2=NNC(=NC(C)(C)C)SC2)c1C	58*	58	22	72*	47	39	75*	50*	98*
Cc1nc2ccccc2nc(C)c1=NOCc1cccc(F)c1	-31	-157	-64	66*	-69	-72	21	6	-21
Cc1cccc(N(Cc2ccccc2)C(=O)CCl)c1	10	26	33	77*	2	60*	29	28*	-9
O=C(NC1CCCCN(Cc2cccc(Cl)c2)C1=O)c1ccc(F)cc1 (stereo unspecified)	-6	/	/	/	/	-20	/	/	/
COc1ccc2[nH]c(=O)c(CN(C(=O)c3cccnc3)c3ccc(C)cc3)cc2c1	0	-7	10	83*	3	-17	17	5	-7
